“And” between values parts separate entries of the source, which are not always exact repeats. Equal entries are not always repeated. Records with an inconclusive call do not appear. A call without a number means that no potency is given here. The source holds several records for some structures; these can differ, active in one and inactive in another. The source made the active and inactive calls. Calls come from the whole dose curve; as a rule, active = well fitted curve in the direction sought with a large enough effect in the repeat runs; inconclusive = weak or mixed curves; inactive = no such curve, though single readings can be large; an effect the other way counts as inactive or inconclusive.
Key:
[1] = Caspase-3/7 induction in CHO-K1 cells by small molecules, qHTS cell viability counter screen (AID 1346979); note: nearly all actives have a fitted effect of over 35% in size; note: potency is the fitted concentration of half-maximal effect
Method in brief: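 Cytotoxicity counter screen run in parallel with the caspase-3/7 assay: CHO-K1 cells, 16hr compound treatment at 37C, then CellTiter-Fluor for 1hr before fluorescence reading.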

[2] = Caspase-3/7 induction in HepG2 cells by small molecules, qHTS cell viability counter screen (AID 1346981); note: nearly all actives have a fitted effect of over 30% in size; note: potency is the fitted concentration of half-maximal effect
Method in brief: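 Steps: seed 2,000 HepG2 cells per well; incubate 5 hr at 37 C; pin-add compounds in DMSO; incubate 16 hr; add CellTiter-Fluor; after 1 hr at 37 C and 5% CO2, read fluorescence.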

[3] = target: Nuclear receptor subfamily 1 group I member 2 (Homo sapiens) (UniProt O75469); assay: Human pregnane X receptor (PXR) small molecule agonists, qHTS assay (AID 1346982); note: nearly all actives have a fitted effect of over 35% in size; note: potency is the fitted concentration of half-maximal effect
Nuclear receptor subfamily 1 group I member 2 (Homo sapiens), sequence (O75469 whole entry, looked up): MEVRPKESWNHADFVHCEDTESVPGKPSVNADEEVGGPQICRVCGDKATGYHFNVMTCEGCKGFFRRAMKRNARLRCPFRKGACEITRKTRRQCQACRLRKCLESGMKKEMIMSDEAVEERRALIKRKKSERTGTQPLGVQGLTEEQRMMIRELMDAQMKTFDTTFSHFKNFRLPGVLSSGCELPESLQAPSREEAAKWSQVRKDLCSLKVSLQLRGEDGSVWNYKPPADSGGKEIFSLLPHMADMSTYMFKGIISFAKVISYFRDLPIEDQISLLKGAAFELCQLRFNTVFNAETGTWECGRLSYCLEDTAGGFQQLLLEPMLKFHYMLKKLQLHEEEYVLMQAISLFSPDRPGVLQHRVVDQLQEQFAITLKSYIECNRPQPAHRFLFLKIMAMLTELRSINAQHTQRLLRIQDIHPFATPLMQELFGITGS
Method in brief: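 Agonist mode qHTS: PXR-Luc HepG2 cells plated 5 hr before DMSO-dissolved compounds were pinned in, cultured 24 hr at 37 C, 5% CO2; ONE-Glo luminescence readout.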

[4] = target: Cytochrome P450 2D6 (Homo sapiens) (UniProt P10635); assay: Cytochrome P450 Family 2 Subfamily D Member 6 (CYP2D6) small molecule antagonists: luciferase reporter qHTS assay (AID 1671196); note: nearly all actives have a fitted effect of over 50% in size; note: potency is the fitted concentration of half-maximal effect
Cytochrome P450 2D6 (Homo sapiens), sequence (P10635 whole entry, looked up): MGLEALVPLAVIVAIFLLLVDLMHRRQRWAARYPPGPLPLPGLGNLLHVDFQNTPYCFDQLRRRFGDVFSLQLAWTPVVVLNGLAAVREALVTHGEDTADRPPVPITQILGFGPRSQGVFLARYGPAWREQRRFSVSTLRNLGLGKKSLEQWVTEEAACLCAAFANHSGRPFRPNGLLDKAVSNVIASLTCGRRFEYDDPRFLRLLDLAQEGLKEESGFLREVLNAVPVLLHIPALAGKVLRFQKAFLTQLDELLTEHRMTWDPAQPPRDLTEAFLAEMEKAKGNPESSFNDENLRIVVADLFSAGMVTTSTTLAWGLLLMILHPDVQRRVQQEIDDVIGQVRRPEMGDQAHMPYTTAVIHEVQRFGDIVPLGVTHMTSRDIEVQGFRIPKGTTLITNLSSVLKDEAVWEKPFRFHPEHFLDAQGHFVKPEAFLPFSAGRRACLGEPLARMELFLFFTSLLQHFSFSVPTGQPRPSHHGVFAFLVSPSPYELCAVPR
Method in brief: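 P450-Glo format: CYP2D6 converts a proluciferin substrate to luciferin in an NADPH-driven reaction lasting 1 h at room temperature. Light output, proportional to CYP2D6 activity, reflects interference by test chemicals.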

[5] = target: Cytochrome P450 2C19 (Homo sapiens) (UniProt P33261); assay: Cytochrome P450 Family 2 Subfamily C Member 19 (CYP2C19) small molecule antagonists: luciferase reporter qHTS assay (AID 1671197); note: nearly all actives have a fitted effect of over 65% in size; note: potency is the fitted concentration of half-maximal effect
Cytochrome P450 2C19 (Homo sapiens), sequence (P33261 whole entry, looked up): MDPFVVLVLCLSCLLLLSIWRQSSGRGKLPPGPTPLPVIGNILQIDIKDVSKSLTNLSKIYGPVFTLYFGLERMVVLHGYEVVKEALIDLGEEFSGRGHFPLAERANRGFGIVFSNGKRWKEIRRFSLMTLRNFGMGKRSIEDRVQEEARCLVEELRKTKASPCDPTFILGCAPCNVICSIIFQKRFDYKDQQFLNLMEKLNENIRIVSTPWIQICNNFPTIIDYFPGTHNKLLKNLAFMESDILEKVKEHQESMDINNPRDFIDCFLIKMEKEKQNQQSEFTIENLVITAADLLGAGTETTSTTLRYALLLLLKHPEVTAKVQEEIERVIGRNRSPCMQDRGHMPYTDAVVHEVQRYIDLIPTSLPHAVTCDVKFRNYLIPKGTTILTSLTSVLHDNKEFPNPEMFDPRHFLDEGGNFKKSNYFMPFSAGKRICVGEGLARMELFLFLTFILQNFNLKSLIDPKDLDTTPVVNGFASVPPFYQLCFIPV
Method in brief: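 P450-Glo CYP2C19 system: enzyme-substrate mix with compound 10 min at room temperature, then NADPH regeneration solution, 1 h at 37C. Proluciferin-to-luciferin conversion detected by luminescence after 20 min with detection reagent; ketoconazole as positive control.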

[6] = Caspase-3/7 induction in CHO-K1 cells by small molecules, qHTS assay (AID 1346980); note: nearly all actives have a fitted effect of over 15% in size
Method in brief: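 Wild-type CHO-K1 cells exposed to compounds for 17hr at 37 C, 5% CO2. Caspase-3/7 activity then measured by Caspase-Glo 3/7 luminescence after 30min at room temperature.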

[7] = target: Nuclear receptor subfamily 1 group I member 2 (Rattus norvegicus) (UniProt Q9R1A7); assay: Rat pregnane X receptor (rPXR) activation by small molecules, qHTS assay (AID 1346983); conditions: rPXR luciferase reporter cells, One-Glo luminescence, 24 h; stronger effect = higher value; note: nearly all actives have a fitted effect of over 20% in size
Nuclear receptor subfamily 1 group I member 2 (Rattus norvegicus), sequence (Q9R1A7 whole entry, looked up): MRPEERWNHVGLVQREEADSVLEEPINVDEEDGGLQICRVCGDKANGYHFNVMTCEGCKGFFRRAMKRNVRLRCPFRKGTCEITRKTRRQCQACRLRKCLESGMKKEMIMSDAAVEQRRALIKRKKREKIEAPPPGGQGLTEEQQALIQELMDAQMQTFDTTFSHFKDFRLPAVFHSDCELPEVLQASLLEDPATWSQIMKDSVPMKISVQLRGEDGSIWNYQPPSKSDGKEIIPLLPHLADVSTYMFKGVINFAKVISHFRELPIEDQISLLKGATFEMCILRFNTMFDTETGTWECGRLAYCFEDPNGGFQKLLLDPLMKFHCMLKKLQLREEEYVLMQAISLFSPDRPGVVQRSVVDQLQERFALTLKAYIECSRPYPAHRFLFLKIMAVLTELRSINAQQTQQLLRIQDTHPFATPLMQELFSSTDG
Method in brief: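 Cell-based rPXR activation assay: rPXR cells, 2,000 per well, rested 5hr at 37 C, then exposed to compounds in DMSO for 24 hr at 37 C. Luciferase activity read by One-Glo luminescence after 30 min at room temperature.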

[8] = target: Nuclear receptor subfamily 1 group I member 2 (Homo sapiens) (UniProt O75469); assay: CYP3A4 induction through human pregnane X receptor (PXR) by small molecules, qHTS assay (AID 1346984); note: nearly all actives have a fitted effect of over 40% in size; note: potency is the fitted concentration of half-maximal effect
Method in brief: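 Steps: seed DPX-2 cells, 5 hr at 37C; pin-transfer compounds; 24 hr at 37C; add Luciferin-IPA (3uM final), 3 hr at 37C; add One-Glo, 30 min RT; read luminescence.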

[9] = target: Nuclear receptor subfamily 1 group I member 2 (Homo sapiens) (UniProt O75469); assay: Human pregnane X receptor (PXR) activation by small molecules, qHTS assay (AID 1346985); note: nearly all actives have a fitted effect of over 40% in size
Method in brief: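 DPX-2 cells (HepG2 co-transfected with a PXR response element and a CYP3A4-promoter luciferase construct) were seeded at 2,000 per well, rested 5 hr at 37C, then exposed to DMSO-dissolved compounds for 24 hr. Activation was read as luciferase luminescence.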

Row | SMILES | Potency [1] | Potency [2] | Potency [3] | Potency [4] | Potency [5] | outcome [6] | max activation [7] | Potency [8] | outcome [9]
1 | C=C(C)C(=O)OCC(C)C | 12.4 µM (active) and inactive | inactive | 17.5 µM (active) and inactive | inactive | inactive |  |  |  | 
2 | CC(CCO)CC(C)(C)C (stereo not given) | inactive | inactive | inactive | inactive | inactive and 79.6 µM (active) |  |  |  | 
3 | CC(C)OC(=O)COc1ccc(Cl)cc1Cl | inactive | inactive |  |  | 11.1 µM (active) and 50.2 µM (active) |  |  |  | 
4 | OCc1ccccc1 | inactive | inactive | inactive | inactive | 35.1 µM (active) | inactive | -0.795% (inactive) | inactive | inactive
5 | CC(O)CC(C)(C)O (stereo not given) | inactive | inactive | inactive | inactive | inactive | inactive |  |  | 
6 | CC(=O)OC1CC(C)OC(C)O1 (stereo not given) | inactive | inactive |  | inactive | 70.1 µM (active) and inactive |  |  |  | 
7 | CCCCCCCCCCO | inactive | inactive | inactive | inactive | inactive | inactive |  |  | 
8 | CC(C)CCCCCCCOC(=O)CCCCC(=O)OCCCCCCCC(C)C | inactive | inactive | 50.4 µM (active) and inactive | inactive | 92.8 µM (active) and inactive | inactive |  |  | 
9 | O=C(O)c1cc2ccccc2cc1O | inactive | inactive | 54.1 µM (active) | inactive | 35.3 µM (active) and 79.6 µM (active) | inactive |  |  | 
10 | CNC(=S)N(C)C | inactive | inactive | 61.7 µM (active) and inactive | inactive | inactive | inactive |  |  | 
11 | C[C@]12CCC(=O)C=C1CC[C@@H]1[C@@H]2[C@@H](O)C[C@@]2(C)[C@H]1CC[C@]2(O)C(=O)CO | inactive | inactive |  | inactive | inactive |  | 9.15% (inactive) |  | 
12 | C=CC(C)CCCC(C)(C)O (stereo not given) | inactive | inactive | inactive | 31.7 µM (active) | inactive |  |  |  | 
13 | COc1ccc(CCC(C)=O)cc1 | inactive | inactive |  | inactive | 28.3 µM (active) and inactive |  |  |  | 
14 | Brc1ccc(Br)c(Br)c1 | inactive | inactive |  | inactive | inactive | inactive |  |  | 
15 | O=C(OCC1CCC2OC2C1)C1CCC2OC2C1 (stereo not given) | inactive | inactive |  | 16.6 µM (active) and inactive | inactive | inactive |  |  | 
16 | C=CC[N+](C)(C)CC=C | inactive | inactive |  | inactive | 56.8 µM (active) and inactive |  |  |  | 
17 | CCCCCC(=O)O | inactive | inactive |  | inactive | 71.1 µM (active) and inactive |  |  |  | 

Row | SMILES | Potency [1] | Potency [2] | Potency [3] | Potency [4] | Potency [5] | outcome [6] | max activation [7] | Potency [8] | outcome [9]
18 | OCc1cccc(Oc2ccccc2)c1 | inactive | inactive |  | 28.7 µM (active) | 10.2 µM (active) and 22.4 µM (active) | inactive |  |  | 
19 | O=S(=O)(O)c1ccc(N=Nc2c(O)ccc3cc(S(=O)(=O)O)ccc23)cc1 | 54.7 µM (active) and 27.3 µM (active) | 54.7 µM (active) and 30.6 µM (active) | inactive | 31.8 µM (active) | 71.3 µM (active) |  |  |  | 
20 | CCNc1ccccc1 | inactive | inactive |  | inactive | 25.6 µM (active) |  |  |  | 
21 | CNC(=O)Oc1ccc2c(c1)[C@]1(C)CCN(C)[C@@H]1N2C | inactive | inactive |  | 564 nM (active) and 977 nM (active) | 25.2 µM (active) and inactive | inactive | -1.54% (inactive) | inactive | inactive
22 | C=Cc1ccc(C)cc1 | inactive | inactive | inactive | inactive | inactive | inactive |  |  | 
23 | CCOC(=O)c1ccc(N)cc1 | inactive | inactive | inactive | inactive | 39.9 µM (active) and inactive | inactive | -0.927% (inactive) | inactive | inactive
24 | CC(=O)OCc1ccccc1 | inactive | inactive |  | inactive | inactive | inactive |  |  | 
25 | CCCCCCCC=O | inactive | inactive | inactive | inactive | inactive |  |  |  | 
26 | O=C1C(c2[nH]c3ccccc3c2O)=Nc2ccccc21 | inactive | inactive |  | inactive | inactive | inactive | 3.64% (inactive) | 0.891 µM (active) | inactive
27 | CC(C)(C)c1cc(Cc2cc(C(C)(C)C)c(O)c(C(C)(C)C)c2)cc(C(C)(C)C)c1O | inactive | inactive | inactive | inactive | inactive | inactive |  |  | 
28 | NCCNCCN | inactive | inactive |  | 63.5 µM (active) | inactive |  |  |  | 
29 | CCOCCOCCOCCO | inactive | inactive | inactive | inactive | 82.4 µM (active) and inactive | inactive |  |  | 
30 | C=CC(=O)OCCC(=O)O | inactive | inactive | inactive | 23.2 µM (active) and inactive | 104 µM (active) and inactive |  |  |  | 
31 | COc1ccc(OC)cc1 | inactive | inactive | inactive | inactive | 40.7 µM (active) and inactive | inactive |  |  | 
32 | NCCCCCCN | 2.75 µM (active) and 19.3 µM (active) | inactive |  | 32 µM (active) and 35.6 µM (active) | inactive | inactive |  |  | 
33 | O=C(O)CCCCCCCCC(=O)O | inactive | inactive |  | inactive | 50.5 µM (active) and inactive | inactive |  |  | 
